Screens from PubChem.
Rv3671c inh = inhibits the M. tuberculosis serine protease Rv3671c. P9WHR9. inhibition, % at 5.96 µM. 320,000 compounds, 0.048% hits. AID 2606; in the data active = inhibition above about 38%;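 also: extracellular domain of Rv3671c used as enzyme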
Target sequence (P9WHR9 whole entry, looked up, the tested form may be a part): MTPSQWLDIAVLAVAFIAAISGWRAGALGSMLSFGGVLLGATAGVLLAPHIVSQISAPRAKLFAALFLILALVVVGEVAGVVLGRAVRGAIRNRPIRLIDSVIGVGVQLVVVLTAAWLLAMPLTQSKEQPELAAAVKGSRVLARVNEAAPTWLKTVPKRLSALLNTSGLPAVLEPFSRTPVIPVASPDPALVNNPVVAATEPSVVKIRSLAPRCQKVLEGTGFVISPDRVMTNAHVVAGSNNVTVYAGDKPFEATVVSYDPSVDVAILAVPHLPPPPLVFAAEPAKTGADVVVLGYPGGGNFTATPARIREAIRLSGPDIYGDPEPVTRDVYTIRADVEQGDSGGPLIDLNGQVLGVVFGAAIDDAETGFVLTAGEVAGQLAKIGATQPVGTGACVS
GDH-TPI counter-1 = GDH-TPI coupled enzyme inhibition counter-screen. GDH-TPI coupled enzyme counterscreen, NADH absorbance. 360,000 compounds, 1.2% hits. AID 588335. inhibition, % at 4.8 µM; in the data active = inhibition above about 30%
Mtb betalactam = beta-lactam sensitization of Mtb H37Rv. AID 434955. inhibition, % at 25 µM. M. tuberculosis H37Rv growth with meropenem, percent inhibition. 330,000 compounds, 0.27% hits;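 also: growth measured after seven days incubation then overnight dye step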
RecA splice inh = blocks M. tuberculosis RecA intein splicing. P9WHJ3. cell-free RecA intein splicing, fluorescence. inhibition, % (no concentration beside the values). 290,000 compounds, 0.75% hits; in the data active = inhibition above about 30%; inconclusive = no clear call, values can overlap the other calls
UGM FP inh = inhibitors of M. tuberculosis UDP-galactopyranose mutase; inhibition, % at 10 µM; purified UGM, fluorescence polarization probe displacement; 320,000 compounds, 0.06% hits; P9WIQ1; in the data active = inhibition above about 10%, passing the limit was not always enough; inconclusive = no clear call, values can overlap the other calls
FBA Mtb inh = inhibitors of M. tuberculosis fructose-bisphosphate aldolase | AID 588726 | purified M. tuberculosis FBA, fluorescence read-out | inhibition, % at 1 µM | 360,000 compounds, 2.3% hits | P9WQA3; in the data active = inhibition above about 27%
Mtb FBA inh conf = Mtb FBA inhibition, confirmed | shares compounds with FBA Mtb inh | purified M. tuberculosis FBA, fluorescence read-out | inhibition, % at 1 µM | 5,600 compounds, 78% hits; in the data active = inhibition above about 27%
GDH-TPI counter-2 = GDH-TPI inhibition counter-screen for FBA inhibitors | shares compounds with FBA Mtb inh | GDH-TPI coupled enzyme counterscreen, fluorescence | inhibition, % at 1 µM | 5,600 compounds, 81% hits; in the data active = inhibition above about 10%
GDH-TPI DR = GDH-TPI dose response counter-screen for Mtb FBA; shares compounds with FBA Mtb inh; GDH-TPI coupled enzyme assay, fluorescence, artifact counterscreen; IC50, µM; 170 compounds, 79% hits
Large screens that a line does not name were inactive (follow-up assays come after a bar, where shown). Most compounds without a hit are left out; they make up all but 4% or so of the library. Unless noted, no rule for the calls is given here.

O=C(Nc1cccc(-c2nc3ccccc3[nH]2)c1)c1ccco1	none
Nc1ccc2nc(CCCCCCc3nc4ccc(N)cc4[nH]3)[nH]c2c1	none
O=C(Nc1nccs1)c1cccnc1Cl	none
CCOc1ccc(S(=O)(=O)Nc2ccccc2C(=O)NCC2CCCO2)cc1 (stereo not drawn)	FBA Mtb inh 31 | Mtb FBA inh conf 148 | GDH-TPI counter-2 108
COC(=O)C1CCN(C(=O)COC(=O)c2cc(-c3ccccc3)nc3ccc(OC)cc23)CC1	FBA Mtb inh 83 (no result: RecA splice inh) | Mtb FBA inh conf 58 | GDH-TPI counter-2 51
COC(=O)c1ccc2[nH]c(C)cc(=O)c2c1	FBA Mtb inh 33.7 | Mtb FBA inh conf 95.3 | GDH-TPI counter-2 84.5
COc1ccc(-c2nc(CCl)cs2)cc1OC	FBA Mtb inh 71.5 | Mtb FBA inh conf 91.1 | GDH-TPI counter-2 81.0
c1ccc(Nc2ccc3ccccc3c2)cc1	FBA Mtb inh 33.4 (no result: Rv3671c inh, Mtb betalactam, RecA splice inh, UGM FP inh) | Mtb FBA inh conf 145.3 | GDH-TPI counter-2 97.5
CCCn1c(-c2cc(OC)c(OC)c(OC)c2)nc2c1c(=O)[nH]c(=O)n2Cc1ccccc1	FBA Mtb inh 40.8 | Mtb FBA inh conf inactive | GDH-TPI counter-2 inactive
COc1ccc(OC)c(/C=C/C(=O)OCC(=O)Nc2cccc(C(C)=O)c2)c1	none
CCc1cc(=O)oc2cc(C)cc(OCC(=O)NCc3ccncc3)c12	FBA Mtb inh 49 | Mtb FBA inh conf 161 | GDH-TPI counter-2 137
COc1ccc2oc(C(=O)OCC(=O)N(C)C3CCS(=O)(=O)C3)c(C)c2c1 (stereo not drawn)	FBA Mtb inh 45.4 | Mtb FBA inh conf 72.9 | GDH-TPI counter-2 52.9
Cc1ccc(CNS(=O)(=O)c2c(C)[nH]c(=O)[nH]c2=O)cc1	none (no result: Rv3671c inh)
CC(C)Oc1ccc(C(=O)OCC(=O)NCCNC(=O)COC(=O)c2ccc(OC(C)C)cc2)cc1	none
CNc1cncc(-c2c(OC)cccc2OC)n1	FBA Mtb inh 77 (no result: Rv3671c inh, Mtb betalactam, RecA splice inh, UGM FP inh) | Mtb FBA inh conf active | GDH-TPI counter-2 active
CCOc1ccc(Cc2onc3c2C(=O)CC(C)(C)C3)cc1OCC	none
O=C(CSc1nnc(-c2ccncc2)n1Cc1ccccc1)NCCc1ccccc1	none
CCN(CC(=O)Nc1c(F)cccc1F)C(=O)c1ccc(S(=O)(=O)N2CCC(C)CC2)cc1	none (no result: RecA splice inh)
CCOC(=O)Cc1cc(=O)n2[nH]c(C)c(-c3ccc(Cl)cc3)c2n1	FBA Mtb inh 62 | Mtb FBA inh conf 156 | GDH-TPI counter-2 110
O=Nc1c(O)ccc2cc(S(=O)(=O)O)ccc12	none (no result: Rv3671c inh, Mtb betalactam, RecA splice inh, UGM FP inh)
Cc1cc(C)c([N+](=O)[O-])cc1NCC(=O)N1CCN(c2ccccc2)CC1	none
Cc1c(Br)c(=O)oc2c(Br)c(O)ccc12	FBA Mtb inh 36 | Mtb FBA inh conf 43 | GDH-TPI counter-2 28
COc1cccc(-c2c(-c3cc(OC)cc(OC)c3)n(C)c3ccc(-c4cnc(OC)nc4)cc23)c1	none (no result: RecA splice inh)
N#Cc1ccc(C(=O)Nc2cc(S(=O)(=O)N3CCOCC3)ccc2N2CCOCC2)cc1	none (no result: Rv3671c inh, Mtb betalactam, RecA splice inh, UGM FP inh)
C[C@H](O)[C@@H]1C(=O)N2CCc3c([nH]c4ccccc34)[C@@H]2C[C@@H]1N(C)C(=O)c1ccco1	FBA Mtb inh 67 (no result: Rv3671c inh, GDH-TPI counter-1, Mtb betalactam, RecA splice inh, UGM FP inh) | Mtb FBA inh conf 144 | GDH-TPI counter-2 132
O=C(CCCn1cc([N+](=O)[O-])cn1)Nc1cccnc1	none
COc1cc(C#Cc2c(-c3cncn3C)n(C)c3ccc(-c4ccc5cc[nH]c5c4)cc23)cc(OC)c1	FBA Mtb inh 35 (no result: RecA splice inh) | Mtb FBA inh conf 56 | GDH-TPI counter-2 46
O=C1NC(c2ccc3c(c2)OCO3)Nc2ccccc21 (stereo not drawn)	none
Cc1cccc(NC(=O)NNC(=O)c2ccc3ccccc3c2O)c1	FBA Mtb inh 29 (no result: Rv3671c inh) | Mtb FBA inh conf 81 | GDH-TPI counter-2 59
O=C(N/N=C/c1c(O)n(C2CCCCC2)c(=S)[nH]c1=O)c1ccccc1	none
O=C(NNC(=S)Nc1ccc(F)c(Cl)c1)c1ccccc1Br	none
Cn1c(=O)c2c(nc(SCCN3CCCCC3)n2Cc2ccc(Cl)cc2)n(C)c1=O	FBA Mtb inh 43.8 | Mtb FBA inh conf 79.7 | GDH-TPI counter-2 68.1
NC(=O)c1sc2nc(-c3ccco3)ccc2c1N	FBA Mtb inh 53 | Mtb FBA inh conf active | GDH-TPI counter-2 active
CCOc1ccc(-c2cc(C(=O)OC)nc3c2c(=O)n(C)c(=O)n3C)cc1	FBA Mtb inh 33 | Mtb FBA inh conf 118 | GDH-TPI counter-2 91
O=C1c2cnc3ncnn3c2CC2c3ccccc3CCN12 (stereo not drawn)	FBA Mtb inh 58.5 | Mtb FBA inh conf inactive | GDH-TPI counter-2 17.8
O=C(c1ccccc1F)N1CCN(C2CCC(c3ccccc3)CC2)CC1 (stereo not drawn)	none
Cn1c(-c2cccc(F)c2)nc2c1c(=O)[nH]c(=O)n2Cc1ccccc1	FBA Mtb inh 27.5 | Mtb FBA inh conf inactive | GDH-TPI counter-2 inactive
Nc1ccccc1C(=O)NCc1ccccc1	FBA Mtb inh 44.4 | Mtb FBA inh conf inactive | GDH-TPI counter-2 inactive
CCCC(=O)Nc1ccc2oc(-c3cncc(Br)c3)nc2c1	FBA Mtb inh 40.3 | Mtb FBA inh conf 172.0 | GDH-TPI counter-2 132.3
CCc1c(C)nc2cc(-c3ccc(OC)cc3)[nH]n2c1=O	FBA Mtb inh 34.6 | Mtb FBA inh conf active | GDH-TPI counter-2 active
Cc1cc(=O)oc2cc(OCC(=O)NCCCn3ccnc3)ccc12	none
CC(C)N(CCn1cnc2c([nH]c3ccccc32)c1=O)C(C)C	none
O=C(N/N=C/c1ccc[nH]1)c1ccccc1[N+](=O)[O-]	none
Cc1cc(OC(=O)c2ccco2)c2c3c(c(=O)oc2c1)CCC3	none
COc1ccc(-c2nc3cccc(C)n3c2NCC2CCCO2)cc1O (stereo not drawn)	FBA Mtb inh 59 | Mtb FBA inh conf 134 | GDH-TPI counter-2 104
COCC(C)NC(=O)c1cc(OC)cc(OC)c1 (stereo not drawn)	none
COc1ccc(-n2nc(C(=O)NCC(=O)NCC3CCCO3)c3ccccc3c2=O)c(OC)c1 (stereo not drawn)	none
